In the library only some 3.1% were active in any assay of this set; here they are far more common.
p53null 32C kill: qHTS Screen for Compounds that Selectively Target Cancer Cells with p53 Mutations: Cytotoxicity of p53 Null Cells at the Permissive Temperature | Potency, µM (titrated, usually from 46.1 µM), for the others: at the top dose activity change, negative = cytotoxicity, hits mostly cytotoxic | H1299-neo p53 null cells, ATP luminescence, 24 h, 32C | actives 0.62% (n = 55,000);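 note: 0% = DMSO only and -100% = full killing by 100 µM tamoxifen; nearly all actives have a fitted effect of over 55% in size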
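We seeded p53-null H1299-neo cells, incubated them overnight at 37C, and added compounds across a range up to 46 uM. After 24 hours at 32C, ATP reagent was applied for 20 min at room temperature and luminescence recorded.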
S16 F2sN tox: Cell viability qHTS assay in S16 Pmp22-F2sN cells. S16 Pmp22-F2sN Schwann cells viability, CellTiter-Glo, 24 h. Potency, µM (top dose mostly 57.5 µM), inactives show top-dose activity change, negative = cytotoxicity, actives largely listed as cytotoxic. actives 0.48% (n = 43,000). AID 1508642, 2021; note: nearly all actives have a fitted effect of over 65% in size
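Viability was measured by CellTiter-Glo luminescence (15 min, room temperature). This followed 24 h at 37 °C of compound exposure (23 nL pin transfer) in S16 Pmp22-F2sN Schwann cells, 500-1,000 per well.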
p53null 39C tox: qHTS Screen for Compounds that Selectively Target Cancer Cells with p53 Mutations: Cytotoxicity of p53 Null Cells at the Nonpermissive Temperature | H1299 p53-null (neo) cells, 39C, ATPlite viability, 24 h | Potency, µM (titrated, usually from 46.1 µM), without a hit: top-dose activity, negative = cell killing, most hits filed as cytotoxic | actives 0.97% (n = 55,000);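 note: 0% = DMSO only and -100% = full killing by 100 µM tamoxifen; nearly all actives have a fitted effect of over 50% in size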
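Following overnight plating at 37C (600 cells/well), H1299-neo or H1299-p53A138V cells are dosed up to 46 uM. Incubation lasts 24 hr at 39C before ATP detection.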
PMP22 txn prim: Cell-based coincidence reporter assay to measure PMP22 gene transcription in S16 Pmp22-F2sN cells - Primary screen; Potency, µM (highest dose often 57.5 µM), for the others: top-dose activity change, negative = inhibition, actives largely listed as inhibitors; actives 2% (n = 43,000); S16 Pmp22-F2sN Schwann cells (luciferase reporters placed in the Pmp22 gene), FLuc/NLuc coincidence luminescence, 24 h; AID 1508649, 2021; active = clear falling dose curves in both reporters; inconclusive = both reporters move, but less clearly or upward; inactive = either reporter flat; the % is the NLuc reporter signal
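Schwann cells carrying the coincidence reporter were exposed to library compounds for 24 h at 37C, then lysed and read for FLuc and, after quenching, NLuc luminescence on a CCD imager.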
mTORC1 inh: Acumen qHTS Assay for Inhibitors of the mTORC1 Signaling Pathway in MEF (Tsc2-/-, p53-/-) Cells: Sytravon. actives 0.78% (n = 44,000). Potency, µM (doses to about 38.3 µM), without a hit: at the top dose activity change, negative = inhibition, hits mostly inhibitors. Tsc2-/- p53-/- MEF, phospho-rpS6 immunofluorescence/PI, 24 h;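 note: plate controls were DMSO for no effect and rapamycin for full effect; nearly all actives have a fitted effect of over 50% in size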
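Tsc2-/-, p53-/- MEFs (empty-vector stable line) in DMEM + 10% FBS were treated with compounds 24 h at 37 degree Celsius, fixed, and immunostained for phospho-rpS6 (Alexa-488) with propidium iodide counterstain. Laser-scanning cytometry gave % positive cells, normalized against 7.5 nM rapamycin and DMSO.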
OvCa metastasis: Primary qHTS assay for Inhibitors of ovarian cancer metastasis using an organotypic tumor microenvironment (TME) model; SKOV3ip1-GFP adhesion/invasion on 3D omental model, fluorescence; Potency, µM (highest dose often 45.8 µM), without a hit: at the top dose activity change, negative = inhibition, hits mostly inhibitors; actives 0.1% (n = 46,000);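 note: plate controls were DMSO wells for no effect and tomatine positive control wells for full effect; nearly all actives have a fitted effect of over 65% in size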
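qHTS, 4-pt dose (0.36-46 umol/L); SKOV3ip1-GFP, 1,200 cells/well, no FBS; primary omental fibroblast/mesothelial co-culture 48 h pre-grown; 2 h RT + 16 h 37 C; PBS wash, 4% PFA; GFP count 488/509 nm.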
Active calls of the source: *; i = inactive; ? = inconclusive; . = no result given; [ ] = remark or other dose. Unless noted, calls come from the whole dose curve; as a rule, active = well fitted curve in the direction sought with a large enough effect; inconclusive = small, poorly fitted or top-dose-only effect, or another doubt; inactive = no such curve, though single readings can be large; an effect the other way counts as inactive or inconclusive. Unless noted, % is set by controls: 0 for no effect and ±100 for the full control effect; potency is the fitted concentration of half-maximal effect.

SMILES	p53null 32C kill	S16 F2sN tox	p53null 39C tox	PMP22 txn prim	mTORC1 inh	OvCa metastasis
O=C(CN1C(=O)C2(OCCO2)c2ccccc21)c1ccc(Cl)cc1	4.4%	.	2.8%	.	.	.
NC(=O)c1cnc(-c2ccc(C3(N)CCC3)cc2)c(-c2ccccc2)c1	.	.	.	.	.	1.3%
Cc1ccc(CN2c3ccccc3-c3nc(SCC(=O)Nc4c(C)cc(C)cc4C)ncc3S2(=O)=O)cc1	-9.6%	28.2µM*	-25.8%	?	-7.9%	3.3%
CC(=O)c1c(C)oc2c(Cl)cc(NS(=O)(=O)c3ccc(Cl)cc3)cc12	14.1%	25.9%	21.2%	?	-2.5%	9.3%
Cc1ccc(-n2[nH]c(C)c(N=Nc3cccc(-c4cccc(C(=O)O)c4)c3O)c2=O)cc1C	.	.	.	.	.	-7.5%
Fc1ccc(C2=CC(c3ccc(F)cc3)n3c(nc4ccccc43)N2)cc1 (configuration not stated)	12.6µM*	1.2%	10µM*	?	-2.4%	i
CN[C@@H]1CN(c2ccc3c(=O)c(C(=O)O)cn(-c4nccs4)c3n2)C[C@@H]1OC	.	.	.	.	.	-4.7%[23.2 µM]
CCOc1ccc(C2=C(C(=O)CC)Sc3nncn3N2C(=O)CC)cc1	12.6µM*	?	?	?	?	-19.2%
CC(C)n1cnc2c(NCCc3ccc(O)cc3)nc(-c3csc4ccccc34)nc21	.	.	.	.	.	-72.0%
COC(=O)N[C@H](C(=O)N1CCC[C@@H]1c1ncc(-c2ccc(-c3ccc(-c4cnc([C@@H]5CCCN5C(=O)[C@@H](NC(=O)OC)C(C)C)[nH]4)cc3)cc2)[nH]1)C(C)C	.	.	.	.	.	-7.9%
CCN1CCN(c2cc(C)c3cc(NC(=O)c4cc(OC)cc(OC)c4)ccc3n2)CC1	?	?	?	?	13.1µM*	?
Cc1ccn(-c2ccc(-c3ncco3)cc2)c(=O)c1-c1ccc2nc(N)ncc2c1	.	.	.	.	.	-17.7%
COc1cccc(Nc2sc(C(=O)c3ccc(Cl)cc3)c(N)c2C(=O)NCc2ccc(C)cc2)c1	-13.0%	?	9.9%	8.91µM*	?	-2.8%
Cc1cc(N2CCCCC2)nc2ccc(NC(=O)/C=C/c3ccccc3Cl)cc12	-2.2%	?	3.0%	?	-15.5%	-21.8%
Cc1ccc(O)c(NC(=O)c2noc3c2CCCC3)c1	?	.	10µM*	.	-1.4%	i
Cc1ccc(S(=O)(=O)Cc2ccc(C(=O)N3CCN(c4cccc(Cl)c4)CC3)o2)cc1	1.3%	-16.9%	?	15µM*	?	-10.3%
CC(=O)Nc1ccc(NC(=O)CN(C)S(=O)(=O)c2ccc3c(c2)CCCC(=O)N3)cc1	5.4%	-17.0%	-13.8%	9.4%	6.2%	i
Cc1ccc2oc(-c3ccc(NC(=O)CCC(=O)O)cc3)nc2c1	12.6µM*	5.4%	?	-2.9%	-14.1%	i
Cc1ccc(CSc2ncc(Cl)c(C(=O)Nc3nc4ccc(C)cc4s3)n2)cc1	-5.9%	-1.7%	-3.6%	2.7%	3.9%	-12.9%
CC1(C)CC(=O)c2c(C(F)(F)F)nn(-c3ccc(C(N)=O)c(NC4CCC(OC(=O)CN)CC4)c3)c2C1 (configuration not stated)	.	.	.	.	.	17.5%
CCc1ccc(NC(=O)c2cc(=O)c3ccc(C)c(C)c3o2)cc1	8.8%	?	1.4%	16.3µM*	?	-18.5%
CC(C)(C)C(=O)Nc1ccc(-c2nc3ccc(NC(=O)C(C)(C)C)cc3[nH]2)cc1	12.6µM*	?	3.98µM*	-141.4%	?	?
O=C(/C=C/Nc1ccc(F)cc1F)c1cccs1	10µM*	.	.	.	.	.
Cc1cc(N2CCCCC2)nc2ccc(NC(=O)c3ccc(F)cc3)cc12	.	-8.5%	.	-51.7%	-0.4%	-9.3%
CC(C)c1ccc(C(=O)CC2(O)C(=O)N(CCc3ccccc3)c3ccc(Cl)cc32)cc1 (configuration not stated)	68.3%	24.2%	12.6µM*	?	-25.8%	-15.6%
SMILES	p53null 32C kill	S16 F2sN tox	p53null 39C tox	PMP22 txn prim	mTORC1 inh	OvCa metastasis
Cc1ccccc1Nc1c(-c2ccc(N3CCOCC3)cc2)nc2ncccn12	12.6µM*	-2.0%	12.6µM*	18.7%	4.3%	-4.8%
Cc1ccc(C2=CC(c3ccccc3F)n3c(nc4ccccc43)N2)cc1C (configuration not stated)	12.6µM*	?	?	?	-0.7%	-5.5%
CCOc1ccc(NC(=O)CSc2oc(-c3cccs3)nc2S(=O)(=O)c2ccc(Cl)cc2)cc1	-10.1%	?	?	?	-1.6%	-6.5%
Cn1cc(C=CC(=O)c2cccc(F)c2)cc1C=CC(=O)NO	.	.	.	.	.	-0.6%
COC(=O)c1ccc(NC(=O)CSc2nnc3c4ccccc4n(C(C)C)c3n2)cc1	-0.2%	5.8%	4.2%	-24.5%	-0.9%	i
Cc1cc(Nc2cccc(Cl)c2)nc2ccc(NC(=O)c3cncc(Br)c3)cc12	-18.2%	?	20µM*	?	-7.1%	i
Cc1ccc(-c2nc3nc(C)cc(N4CCN(c5cccc(C)c5)C(C)C4)n3n2)cc1 (configuration not stated)	1.7%	1.7%	20µM*	6.8%	3.2%	91.6%
Cc1ccc(-n2c(=O)c3ccc(C(=O)NCc4ccco4)cc3n(Cc3ccccc3Cl)c2=O)cc1	16.4%	-18.4%	-4.5%	-14.8%	9.3%	-14.2%
COC(=O)c1ccc2c(=O)n(CCCCCC(=O)N3CCN(c4cc(Cl)ccc4C)CC3)c(=O)[nH]c2c1	20µM*	?	-5.7%	?	?	-24.3%
CCC1=Nc2cc(C(=O)NC3CCCC3)ccc2Sc2ccc(Cl)cc21	20.1%	?	29.6%	8.43µM*	?	1.9%
O=C1CC(c2ccccc2)Cc2[nH]c(=O)c(-c3nc(-c4ccc(Cl)c(Cl)c4)cs3)cc21 (configuration not stated)	19.8%	?	-9.6%	-7.5%	-1.6%	-6.1%
CSc1cccc(-n2nnc(-c3nsc(NC(=O)c4cccs4)n3)c2C)c1	-6.1%	-14.4%	?	-38.2%	-1.1%	-3.0%
O=c1[nH]nc(OCCCc2ccc(Cl)cc2)c(NCc2cccnc2)c1Br	.	.	.	.	.	-3.1%

High-throughput results deposited in PubChem by National Center for Advancing Translational Sciences (NCATS).
